Screening data: PubChem, National Center for Advancing Translational Sciences (NCATS)
PNC inhibitor – inhibitors of perinucleolar compartment assembly | PC3M PTB-GFP, PNC prevalence imaging, 16 h; active compounds read low | activity change (PNC), negative = inhibition, % at 10 µM | hit rate 3.1% among 140,000;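 active = readout at or below -70, meaning at least 70% loss of cells showing the perinucleolar compartment, a nuclear body marking cancer cells; inconclusive = readout between -30 and a set limit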;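 note: plate controls were DMSO wells for no effect and camptothecin positive control wells for full effect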
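Read-out is percentage of cells bearing a perinucleolar compartment, from automated 20x imaging of fixed, Hoechst-stained PC3M PTB-GFP cells. Cells were seeded 4 h, then exposed 16 h to compound (23 nl of library stock) in duplicate plates.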
ALOX15B inhib – blocks human 15-lipoxygenase 2 activity; O15296; purified 15hLO-2, xylenol orange hydroperoxide absorbance; Potency, µM (highest dose often 57.1 µM), inactives show at the top dose activity change, negative = inhibition, hits mostly inhibitors; hit rate 0.56% among 110,000; AID 881; note: potency is the fitted concentration of half-maximal effect; nearly all actives have a fitted effect of over 60% in size
Target sequence (O15296 whole entry, looked up): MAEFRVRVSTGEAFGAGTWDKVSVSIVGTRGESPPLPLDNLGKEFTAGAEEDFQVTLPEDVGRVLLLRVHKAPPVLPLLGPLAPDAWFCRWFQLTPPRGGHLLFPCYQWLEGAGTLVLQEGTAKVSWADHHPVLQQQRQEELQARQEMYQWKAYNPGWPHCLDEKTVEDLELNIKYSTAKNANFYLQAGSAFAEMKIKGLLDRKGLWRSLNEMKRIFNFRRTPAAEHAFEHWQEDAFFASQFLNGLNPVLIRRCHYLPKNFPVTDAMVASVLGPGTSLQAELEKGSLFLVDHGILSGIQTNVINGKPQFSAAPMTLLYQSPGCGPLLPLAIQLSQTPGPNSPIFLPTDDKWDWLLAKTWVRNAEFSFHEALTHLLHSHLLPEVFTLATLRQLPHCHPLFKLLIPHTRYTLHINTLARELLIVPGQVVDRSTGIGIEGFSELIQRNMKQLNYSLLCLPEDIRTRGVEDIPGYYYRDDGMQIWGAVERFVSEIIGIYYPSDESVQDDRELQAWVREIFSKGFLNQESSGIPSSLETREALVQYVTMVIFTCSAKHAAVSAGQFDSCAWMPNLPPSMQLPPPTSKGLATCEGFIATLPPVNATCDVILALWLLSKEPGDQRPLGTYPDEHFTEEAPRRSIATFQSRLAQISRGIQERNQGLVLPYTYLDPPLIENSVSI
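Purified human 15hLO-2 (50 nM final) preincubated with compounds 15 min at room temperature in 25 mM Hepes pH 7.5, 0.01% Triton X-100, then 45 uM arachidonic acid added for 90 min; hydroperoxide detected via ferrous/xylenol orange, 573/405 nm absorbance ratio.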
ALOX12 inhib – blocks human 12-lipoxygenase activity; hit rate 0.12% among 150,000; AID 1452; P18054; Potency, µM (top dose mostly 57.1 µM), for the others: at the top dose activity change, negative = inhibition, actives largely listed as inhibitors; purified 12-hLO, xylenol orange hydroperoxide absorbance; note: potency is the fitted concentration of half-maximal effect; nearly all actives have a fitted effect of over 55% in size
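Purified human 12hLO (150 nM final) was preincubated with compounds for 15 min at room temperature in 25 mM Hepes pH 7.0, 0.01% Triton X-100, then reacted with 40 uM arachidonic acid for 30 min. Hydroperoxide was detected with ferrous iron/xylenol orange.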
Starred values were filed as active, the others as inactive; ? = inconclusive; . = not tested or not shown; [ ] = dose if it differs, or a comment. In the library only some 3.1% were active in any assay of this set; here they are far more common. Unless noted, calls come from the whole dose curve; as a rule, active = well fitted curve in the direction sought with a large enough effect; inconclusive = small, poorly fitted or top-dose-only effect, or another doubt; inactive = no such curve, though single readings can be large; an effect the other way counts as inactive or inconclusive. Unless noted, % is set by controls: 0 for no effect and ±100 for the full control effect.

SMILES | PNC inhibitor | ALOX15B inhib | ALOX12 inhib
CC1CC(=O)C2=C(C1)Nc1ccccc1SC2c1ccc(F)cc1 (centres undefined) | -85.3* | . | -5.4%
O=C(NCCc1ccccc1)C(=O)NC1CCCCC1 | -0.9 | -0.8% | -4.5%
COc1ccc(-n2c(Cc3ccccc3)nnc2SCC(=O)N2CCCc3ccccc32)cc1 | -100.0* | . | 2.3%
Cc1ccc2nc(NCCO)nc(-c3ccccc3)c2c1 | 20.2 | 3.2% | -4.3%
Cn1cccc1Cc1nnc(SCC(=O)N2CCCc3ccccc32)n1-c1ccc(F)cc1 | 19.0 | . | -2.3%
COc1ccc(Cl)cc1NC(=O)N1CCN(C2CCCCC2)CC1 | -88.2* | 13.9% | 1.3%
CN1CCN(c2ccncc2S(=O)(=O)N2CCN(C)CC2)CC1 | . | -4.4%[11.4 µM] | 0.0%[11.4 µM]
O=C(Cn1c(SCC(=O)N2CCCc3ccccc32)nc2ccccc21)N1CCCC1 | -100.0* | . | 1.2%
O=C(CCCCCNC(=O)c1ccccc1)N/N=C/c1ccc(O)cc1O | ? | . | -1.2%
COC1C=CO[C@@]2(C)Oc3c(C)c(O)c4c(O)c(c5c(nc6cc(C)ccn65)c4c3C2=O)NC(=O)/C(C)=C\C=CC(C)C(O)[C@@H](C)C(O)C(C)[C@@H](OC(C)=O)C1C (some centres undefined) | . | -18.6% | -4.1%
CCCc1nc(S(=O)(=O)Cc2ccc(Cl)cc2Cl)n[nH]1 | -116.4* | -3.5% | -3.3%
CC(O)CNCc1ccc(-c2ccccc2)cc1 (centres undefined) | 44.9 | 18.0% | 10.0%
OC(COCc1cccs1)CN1CCN(c2ccccc2Cl)CC1 (centres undefined) | -14.8 | . | 2.7%
CC(C)(C)c1onc(OCP(=O)(O)O)c1C[C@@H](N)C(=O)O | . | 0.9% | 2.8%
CN(C)S(=O)(=O)n1cnc(-c2ccccc2)c1-c1ccccc1 | -117.5* | 4.3% | -2.9%
CCCS(=O)(=O)N1CCN(C(=O)COc2ccc(-c3ccccc3)cc2)CC1 | -87.6* | . | -3.6%
C[C@@H]1[C@H](C)CC[C@@]2(C(=O)O[C@H]3O[C@@H](CO[C@H]4O[C@@H](CO)[C@@H](O[C@H]5O[C@@H](C)[C@@H](O)[C@@H](O)[C@@H]5O)[C@@H](O)[C@@H]4O)[C@@H](O)[C@@H](O)[C@@H]3O)CC[C@]3(C)C(=CC[C@H]4[C@@]5(C)C[C@@H](O)[C@@H](O)[C@](C)(CO)[C@@H]5CC[C@@]43C)[C@@H]12 | . | -5.6%[25.6 µM] | 0.4%[25.6 µM]
CCc1c(OC(C)=O)c2ccccc2n(C)c1=O | ? | . | -0.2%
CN(C)CCCN1CCC2(CCC(C(C)(C)C)CC2)CC1 | . | 9.9%[11.4 µM] | -1.0%[11.4 µM]
CCC(=O)Nc1nonc1-c1nc2ccccc2n1Cc1ccccc1 | ? | -3.6% | -7.3%
C=CC[C@H]1CC(Cc2ccccc2)=C[C@H](CC=C)N1 | -80.8* | . | 4.6%
COc1ccc(NC(=O)c2cccnc2NCCc2ccccc2)cc1 | 43.6 | . | -22.7%
Cc1onc(-c2ccccc2Cl)c1C(=O)NCc1ccc(S(N)(=O)=O)cc1 | ? | 3.3% | -1.1%
COc1ccc(N(CC(=O)NC2CCCCC2)C(=O)CNC(=O)c2ccco2)cc1OC | -100.0* | . | -1.2%
Nc1nc2ccc([N+](=O)[O-])cc2s1 | . | -15.6% | -1.1%
SMILES | PNC inhibitor | ALOX15B inhib | ALOX12 inhib
O=C(Nc1ccc(S(=O)(=O)N2CCc3ccccc3C2)cc1)C1CCCO1 (centres undefined) | -17.6 | 7.7% | -9.7%
COc1ccc(N(C(=O)C(C)C)S(=O)(=O)c2ccc(Cl)cc2)cc1 | 6.2 | 6.1% | -13.4%
Cc1ccc(C)c(OCCCC(=O)Nc2ccc(N3CCOCC3)cc2)c1 | -83.6* | -11.6% | -14.4%
O=[N+]([O-])c1cc(-c2cnc3ccccc3n2)ccc1Oc1ccc(Br)cc1 | -106.0* | 4.0% | -3.2%
C=CCNc1nnc(Cl)c2ccccc12 | ? | 4.9% | 0.9%
C1CCN2C[C@@H]3C[C@@H](CN4CCCC[C@H]34)[C@H]2C1 | . | 1.7%[25.6 µM] | 0.2%[25.6 µM]
C[C@H]1CN(S(=O)(=O)c2cccc3cnccc23)CCN1 | . | 8.0% | -4.2%
CCc1cccc(NC(=O)CSC2=NS(=O)(=O)c3ccccc32)c1 | -4.8 | 5.01µM* | 0.0%
OCc1ccccc1N=c1ssnc1Cl | -3.9 | ? | -11.1%
CCCCCCCNC(=O)c1ccc(N2CCC3(CC2)OCCO3)c([N+](=O)[O-])c1 | -119.3* | . | -3.7%
COc1cccc(Nc2ncccc2C(=O)Nc2ccccc2)c1 | -80.4* | 25.5% | -3.5%
CS(=O)(=O)N(CC(=O)O)Cc1ccccc1 | . | -11.9%[11.4 µM] | -3.7%[11.4 µM]
Cc1ccc(S(C)(=O)=O)cc1S(=O)(=O)Nc1cccc(Cl)c1 | -112.4* | . | 3.0%
CCN(CC)CCCC(C)n1c(-c2ccccc2)nc2c(NCCOC)nc(C)nc21 (centres undefined) | . | 16.6% | 0.3%
COC(=O)c1c[nH]n2c(=O)c(Cl)c(C)nc12 | -113.4* | . | -1.1%
O=C(Cc1cccs1)Nc1nc2c(s1)CCCC2 | -113.2* | ? | -3.3%
CC[C@@H](c1ccc2cc(O)ccc2c1)C(C)(C)C(=O)O | . | 0.8%[11.4 µM] | -2.2%[11.4 µM]
COc1ccc(NC(=O)CSc2nnc(CNC(=O)c3ccco3)n2-c2ccccc2OC)cc1 | -17.2 | -5.6% | -1.8%
C[C@@H]1C[C@H]2[C@H]3C[C@@H](F)C4=CC(=O)C=C[C@]4(C)[C@@]3(Cl)[C@@H](O)C[C@@]2(C)[C@@H]1C(=O)COC(=O)C(C)(C)C | . | 6.0%[25.6 µM] | -2.8%[25.6 µM]
N[C@](CC1c2ccccc2Oc2ccccc21)(C(=O)O)[C@@H]1C[C@@H]1C(=O)O | . | 13.5% | -7.4%
O=C1C(=O)c2ccccc2C(O)=C1C(CCc1ccccc1)C1=C(O)c2ccccc2C(=O)C1=O | . | 4.7%[11.4 µM] | -7.1%[11.4 µM]
CC(C)(C)Nc1oc(-c2ccccc2)nc1-c1ccc(C(F)(F)F)cc1 | . | . | 5.0%
COc1ccc(C2=NNC(c3cccs3)=Nc3ccc(OC)cc32)cc1 | ? | . | -7.2%
Cc1ccccc1NS(=O)(=O)c1cc(S(C)(=O)=O)ccc1C | -18.0 | . | -4.4%
Nc1ncnc2c1ncn2[C@@H]1O[C@@H](COP(=O)(O)OP(=O)(O)OP(=O)(O)OP(=O)(O)OC[C@@H]2O[C@@H](n3cnc4c(N)ncnc43)[C@@H](O)[C@H]2O)[C@H](O)[C@@H]1O | . | -12.8% | 6.1%
SMILES | PNC inhibitor | ALOX15B inhib | ALOX12 inhib
O=C(COc1ccc(Cl)cc1)N1CCN(S(=O)(=O)c2ccccc2)CC1 | 21.8 | 4.8% | 2.8%
Cc1ccc(N2C(=O)CC(N3CCN(C)CC3)C2=O)cc1 (centres undefined) | -100.0* | . | 1.0%
COc1cc(C2C3=C(CC(C)(C)CC3=O)Nc3c2c(=O)[nH]c(=O)n3Cc2ccccc2)ccc1O (centres undefined) | 27.3 | . | -2.9%
O=C(NC(=S)Nc1nc2c(s1)CCCC2)c1ccc(C(=O)c2ccccc2)cc1 | -123.8* | . | 2.5%
COc1ccccc1CN1C(=O)CCC1(C)C(=O)NC1CCCCCC1 (centres undefined) | ? | 0.1% | -3.7%
O=c1c2cnn(-c3ccccc3)c2ncn1Cc1cccc(Cl)c1 | -107.8* | 3.6% | -2.7%
Cc1ccccc1CNc1ncnc2c1ncn2[C@@H]1O[C@@H](CO)[C@H](O)[C@@H]1O | . | 8.8% | -4.3%
Cc1ccc(N2CCN(CCC(=O)O)CC2)cc1 | . | -3.7%[11.4 µM] | 1.4%[11.4 µM]
O=S(=O)(NCC1CCCO1)c1ccc(S(=O)(=O)N2CCc3ccccc3C2)cc1 (centres undefined) | -106.9* | 4.9%[11.4 µM] | 0.3%
O=C(CSCc1ccc(Cl)cc1)NN=C1CCCCCC1 | -93.2* | . | -1.9%
NCCc1ccn[nH]1 | . | 5.5%[25.6 µM] | -1.2%[25.6 µM]
Fc1ccc(NC(=S)NCc2ccccc2Cl)cc1 | 28.7 | . | -5.6%
O=C(/C=C/c1ccc(O)c(O)c1)OCCc1ccccc1 | . | 10µM* | ?
COC(=O)c1[nH]c2ccc(C)cc2c1NC(=O)NC1CCCCC1 | ? | -5.2% | -4.4%
Nc1nc(=S)c2[nH]cnc2[nH]1 | . | -19.0% | -11.2%
O=C(CNC(=O)c1ccccc1F)N/N=C/c1cn[nH]c1-c1ccccc1 | -1.9 | . | 0.0%
S=C(Nc1ccccc1)Nc1ccccc1C#Cc1ccccc1 | . | 5.4% | -24.9%
